About 83,000 compounds went through this panel and 20% of them were active in at least one assay; those are over-represented in the sample as a whole.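 Each cell line was grown in a 96-well plate and treated with one concentration of compound for 48 hours. Values below 10 were considered active.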 Values without a mark were called inactive. Calls of active or inactive are those of the source.

Assay in all cases: NCI-60 one-dose screen, 48 h (100 = growth as untreated, 0 = no growth, -100 = all killed)
Holding throughout (conditions): 10 µM

In test [1] the test system is HCT-15 colon.
Test [2] deals with HT29 colon.
The subject of test [3] is SNB-75 CNS.
Test [4] deals with SNB-19 CNS.
The subject of test [5] is U251 CNS.
The subject of test [6] is PC-3 prostate.
For test [7], the system named is SK-MEL-5 melanoma.
Test [8] has as its system UACC-62 melanoma.
For test [9], the system named is LOX IMVI melanoma.
Test [10] relates to SK-MEL-28 melanoma.
Test [11] concerns SK-MEL-2 melanoma.
Test [12] has as its system EKVX NSCLC.
Test [13] deals with SN12C renal.
For test [14], the system named is UO-31 renal.
Test [15] deals with TK-10 renal.
Test [16] relates to ACHN renal.
Test [17] has as its system CAKI-1 renal.
Test [18] has as its system A498 renal.
The test system of test [19] is CCRF-CEM leukemia.
In test [20] the test system is MOLT-4 leukemia.

With `CC(=O)CS(C)(=O)=O`, the growth in test [1] was 110%; in test [2] it was 107%; in [3] it was 96.9%; in [4], 102%; in test [5], 102%; in [6], 103%. Besides, the growth in test [7] was 98%; in test [8] it was 108%; in test [9] it was 101%; in test [10], 113%; in test [11], 103%; in [12], 93.6%. For the same compound, the growth in test [13] is 105%; in test [14], 92.4%; in test [15], 103%; in [16], 106%; in test [17], 101%; in test [18], 98.8%. For the same compound, the growth was 103% in test [19] and 106% in test [20].
On to `Cc1ccc(NS(=O)(=O)c2ccccc2)c(NS(=O)(=O)c2ccccc2)c1`, for which the growth in test [1] is 104%; in test [2], 102%; in test [3] it was 90.5%; in [4], 95.2%; in test [5], 98.6%; in test [6] it was 94.6%. Also, the growth in test [7] is 104%; in [8], 87.9%; in test [9], 94.5%; in test [10], 116%; in test [11], 98.6%; in test [12] it was 93.8%. Also, the growth was 90.4% in [13]; 69.4% in [14]; 112% in [15]; 94.3% in [16]; 93.2% in test [17]; 115% in test [18]. In addition, the growth in test [19] is 96%.
Regarding `COc1ccc(C(=O)n2nc(CC(=O)NCc3ccccc3)nc2N)cc1`, the growth was 107% in test [1]; 108% in test [2]; 92.9% in test [3]; 97.3% in test [4]; 105% in [5]; 101% in [6]. Moreover, the growth in [7] is 111%; in [8], 93%; in [9], 101%; in [10], 108%; in test [11], 97.5%; in [12], 113%. For the same compound, the growth in test [13] is 92.5%; in test [14], 82.9%; in test [15], 103%; in [16], 117%; in test [17] it was 110%; in test [18], 110%. The growth is 104% in test [19] and 89.8% in test [20].
As for `COC(=O)c1ccc(Cn2ccc(=O)[nH]c2=O)cc1`, the growth in test [1] was 101%; in test [2], 99.5%; in test [3] it was 90.6%; in [4] it was 110%; in test [5] it was 112%; in test [6], 98.4%. In addition, the growth in test [7] is 109%; in test [8] it was 105%; in test [9], 98.4%; in [10], 111%; in test [11], 100%; in [12] it was 116%. The growth in test [13] was 104%; in test [14] it was 89.3%; in test [15], 104%; in test [16], 107%; in [17], 97.4%; in test [18], 120%. For the same compound, the results for the growth in [19] and in [20] were 92% and 89.3%, respectively.
In the case of `COc1cc([C@@H]2c3cc4c(cc3[C@H](SC(=N)N)[C@H]3COC(=O)[C@H]23)OCO4)cc(OC)c1OC`, the growth was 11.8% in test [1]; 8.38% (active) in test [2]; 30.1% in [3]; 37.4% in test [4]; 23.2% in test [5]; 19.5% in test [6]. Also, the growth in test [7] is -29.6% (active); in test [8] it was 62.2%; in test [9] it was 16.5%; in test [10] it was 63.7%; in test [11] it was 30.8%; in test [12], 33.2%. Further, the growth in test [13] is 27.3%; in [14], 29.3%; in [15], 72.4%; in [16] it was 26.3%; in [17], 5.13% (active); in [18] it was 48.2%. Also, the growth in test [19] is 4.96% (active); in [20] it was 26%.
For the compound `CCOC(=O)c1cc2c(n1Cc1cccc(OC)c1)-c1oncc1CC2`, the growth in test [1] was 28.7%; in test [2], 4.06% (active); in test [3] it was -5.1% (active); in [4], 37.4%; in test [5], 22.4%; in test [6] it was 32.7%. Also, the growth is 8.61% (active) in test [7]; 30.8% in [8]; 41.7% in test [9]; 37.8% in test [10]; 34.7% in [11]; 50.6% in test [12]. Moreover, the growth in [13] was 37.1%; in test [14], -0.772% (active); in test [15], 53.2%; in test [16] it was 42.8%; in test [17], 7.23% (active); in test [18] it was 10.8%. The growth is 13.1% in [19] and 33.1% in test [20].
In the case of `N#CC1C=Cc2c(ccc3ccccc23)N1C(=O)c1ccccc1` (centres undefined), the growth in test [1] is 20.6%; in test [2], 8.15% (active); in [3], 22%; in [4], 43.3%; in test [5], 24%; in [6], 32.6%. Also, the growth in test [7] was 12.7%; in [8], 37.7%; in test [9], 27.5%; in test [10], 48.9%; in [11], 40.7%; in test [12], 17.3%. Further, the growth in [13] was 39.1%; in [14] it was 38.2%; in test [15], 52.8%; in test [16], 42.7%; in test [17], 20.6%; in [18], -7.88% (active). Further, the growth in test [19] was 20.3%; in test [20], 18.9%.
With `COc1ccc(Cn2cc3c(c2-c2cc(OC)c(OC)c(OC)c2)CCc2cnoc2-3)cc1N`, the growth in test [1] is 17.5%; in test [2] it was 8.78% (active); in test [3] it was 50.5%; in test [4] it was 44.6%; in [5] it was 23.2%; in test [6], 31.1%. For the same compound, the growth was -17.9% (active) in test [7]; 50.5% in [8]; 18.7% in test [9]; 62% in test [10]; 37.1% in test [11]; 27.4% in test [12]. Further, the growth in test [13] is 27.6%; in test [14], 40.4%; in test [15], 75.6%; in [16] it was 38.8%; in [17], 6.52% (active); in [18] it was 25%. Further, the growth is 23.7% in [19] and 24.6% in [20].

Source of the values: PubChem BioAssay (NCI).
